Cell viability data for nine compounds are collected here from the supplement of paper PMC10981050.

Where “and” joins values, the source holds several entries; their conditions need not be identical. Equal entries are not always repeated. Structures can show the parent of a compound that is named as a salt.

Test in all cases: cell viability relative to vehicle control; higher = less cytotoxic
What all share (conditions): 10 µM

One experiment has as its system K562. The gist of the method: (§1)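 CRISPR-edited SRSF2 P95 mutant and isogenic wild-type clones of four leukaemia lines were screened against Selleck bioactive, kinase and epigenetic probe libraries, with identity-inconsistent compounds removed. Compounds were acoustically dispensed into 384-well plates at a single 10 µM dose, with 2000 cells in 50 µL medium per well. After 48 h, supernatant was removed and CellTiter-Glo luminescence was read. Viability was expressed as percent of the on-plate DMSO vehicle control, analysed in Genedata Screener.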

A further experiment concerns MARIMO. The gist of the method:
as §1

The test system of another experiment is MOLM14. The essentials: as §1
A further experiment has as its system OCI-AML2. The gist of the method: as §1

Consider `CCOC(=O)Nc1ccc(NCc2ccc(F)cc2)cc1N` [Retigabine], for which the cell viability (commonly a read-out of living cells in per cent, often relative to untreated cells) with K562 (SRSF2 genotype: SRSF2 P95H/wt) was 98.5%; in the experiment with K562 (SRSF2 genotype: SRSF2 wt/wt), 97.3%; with MARIMO (SRSF2 genotype: SRSF2 P95H/wt), 93.7%; in the experiment with MARIMO (SRSF2 genotype: SRSF2 wt/wt), 110%; with MOLM14 (SRSF2 genotype: SRSF2 P95H/wt), 102%; with MOLM14 (SRSF2 genotype: SRSF2 wt/wt) it was 105%. The cell viability was 98.5% with OCI-AML2 (SRSF2 genotype: P95H/wt) and 110% in the experiment on OCI-AML2 (SRSF2 genotype: wt/wt).

As to `C=CCCCCCCCCC(=O)O[C@H]1CC[C@H]2[C@@H]3CCC4=CC(=O)C=C[C@]4(C)[C@H]3CC[C@]12C` [Boldenone Undecylenate], the cell viability in the experiment with K562 (SRSF2 genotype: SRSF2 P95H/wt) is 100% and 92.8%; in the experiment with K562 (SRSF2 genotype: SRSF2 wt/wt), 95.7%; with MARIMO (SRSF2 genotype: SRSF2 P95H/wt), 86%; with MARIMO (SRSF2 genotype: SRSF2 wt/wt), 89.2%; with MOLM14 (SRSF2 genotype: SRSF2 P95H/wt), 57.4%; with MOLM14 (SRSF2 genotype: SRSF2 wt/wt), 26.7%. Also, the cell viability in the experiment with OCI-AML2 (SRSF2 genotype: P95H/wt) is 38.1%; in the experiment with OCI-AML2 (SRSF2 genotype: wt/wt), 36.7%.

For `C=C[C@@]12CN(C)[C@H]3C[C@]14C(=Nc1ccccc14)[C@@H]1C[C@@H]2[C@@H]3CO1` [Koumine], the cell viability with K562 (SRSF2 genotype: SRSF2 P95H/wt) is 99.2% and 99.1%; in the experiment on K562 (SRSF2 genotype: SRSF2 wt/wt), 98.6%; with MARIMO (SRSF2 genotype: SRSF2 P95H/wt) it was 102%; with MARIMO (SRSF2 genotype: SRSF2 wt/wt), 102%; with MOLM14 (SRSF2 genotype: SRSF2 P95H/wt), 104%; with MOLM14 (SRSF2 genotype: SRSF2 wt/wt) it was 96.2%. Further, the cell viability in the experiment on OCI-AML2 (SRSF2 genotype: P95H/wt) and in the experiment with OCI-AML2 (SRSF2 genotype: wt/wt) was 101% each time.

Take `O=P1(N(CCCl)CCCl)NCCCO1` (configuration not stated) [Cyclophosphamide monohydrate]: the cell viability with K562 (SRSF2 genotype: SRSF2 P95H/wt) is 105% and 103%; with K562 (SRSF2 genotype: SRSF2 wt/wt), 108%; in the experiment on MARIMO (SRSF2 genotype: SRSF2 P95H/wt), 94.6%; with MARIMO (SRSF2 genotype: SRSF2 wt/wt), 106%; in the experiment with MOLM14 (SRSF2 genotype: SRSF2 P95H/wt) it was 99.2%; in the experiment on MOLM14 (SRSF2 genotype: SRSF2 wt/wt), 102%. For the same compound, the cell viability worked out at 100% in the experiment on OCI-AML2 (SRSF2 genotype: P95H/wt) and 106% in the experiment on OCI-AML2 (SRSF2 genotype: wt/wt).

In the case of `CCC1CN2CCC3(C(=O)Nc4ccccc43)C2CC1C(=COC)C(=O)OC` (configuration not stated) [Isorhychophylline], the cell viability in the experiment with K562 (SRSF2 genotype: SRSF2 P95H/wt) is 95.3% and 96.3%; in the experiment with K562 (SRSF2 genotype: SRSF2 wt/wt), 95.5%; with MARIMO (SRSF2 genotype: SRSF2 P95H/wt) it was 83.5%; in the experiment on MARIMO (SRSF2 genotype: SRSF2 wt/wt) it was 72%; with MOLM14 (SRSF2 genotype: SRSF2 P95H/wt), 92.5%; with MOLM14 (SRSF2 genotype: SRSF2 wt/wt), 89.1%. The cell viability in the experiment with OCI-AML2 (SRSF2 genotype: P95H/wt) was 97.3%; with OCI-AML2 (SRSF2 genotype: wt/wt) it was 89.8%.

`CNC(C)Cc1ccccc1OC` (configuration not stated) [Methoxyphenamine Hydrochloride]: the cell viability with K562 (SRSF2 genotype: SRSF2 P95H/wt) is 98% and 100%; in the experiment with K562 (SRSF2 genotype: SRSF2 wt/wt) it was 106%; in the experiment on MARIMO (SRSF2 genotype: SRSF2 P95H/wt), 100%; in the experiment with MARIMO (SRSF2 genotype: SRSF2 wt/wt), 104%; in the experiment with MOLM14 (SRSF2 genotype: SRSF2 P95H/wt), 106%; with MOLM14 (SRSF2 genotype: SRSF2 wt/wt), 102%. The cell viability in the experiment on OCI-AML2 (SRSF2 genotype: P95H/wt) is 107%; in the experiment on OCI-AML2 (SRSF2 genotype: wt/wt), 101%.

For `C[N+]1(C)CCCC(OC(=O)C(O)(c2ccccc2)c2ccccc2)C1` (configuration not stated) [mepenzolate bromide], the cell viability in the experiment on K562 (SRSF2 genotype: SRSF2 P95H/wt) is 106% and 102%; with K562 (SRSF2 genotype: SRSF2 wt/wt), 98.9%; in the experiment on MARIMO (SRSF2 genotype: SRSF2 P95H/wt) it was 103%; in the experiment with MARIMO (SRSF2 genotype: SRSF2 wt/wt) it was 112%; in the experiment on MOLM14 (SRSF2 genotype: SRSF2 P95H/wt), 104%; in the experiment with MOLM14 (SRSF2 genotype: SRSF2 wt/wt), 104%. In addition, the figures for the cell viability in the experiment with OCI-AML2 (SRSF2 genotype: P95H/wt) and with OCI-AML2 (SRSF2 genotype: wt/wt) were 101% and 105%, respectively.

With `C[C@H]1CC(=O)C[C@@H]2CC[C@H]3[C@@H]4CC[C@H](O)[C@@]4(C)CC[C@@H]3[C@]21C` [Mesterolone], the cell viability was 84.1% and 79.7% in the experiment on K562 (SRSF2 genotype: SRSF2 P95H/wt); 83% in the experiment on K562 (SRSF2 genotype: SRSF2 wt/wt); 71.6% with MARIMO (SRSF2 genotype: SRSF2 P95H/wt); 82.2% in the experiment on MARIMO (SRSF2 genotype: SRSF2 wt/wt); 79.9% in the experiment on MOLM14 (SRSF2 genotype: SRSF2 P95H/wt); 84.7% in the experiment with MOLM14 (SRSF2 genotype: SRSF2 wt/wt). For the same compound, the cell viability in the experiment on OCI-AML2 (SRSF2 genotype: P95H/wt) turned out to be 75.6%; in the experiment with OCI-AML2 (SRSF2 genotype: wt/wt) it was 80.7%.

Take `O=P1(NCCCl)OCCCN1CCCl` (configuration not stated) [Ifosfamide]: the cell viability with K562 (SRSF2 genotype: SRSF2 P95H/wt) is 98.8% and 105%; in the experiment with K562 (SRSF2 genotype: SRSF2 wt/wt) it was 104%; with MARIMO (SRSF2 genotype: SRSF2 P95H/wt) it was 105%; in the experiment on MARIMO (SRSF2 genotype: SRSF2 wt/wt) it was 100%; in the experiment on MOLM14 (SRSF2 genotype: SRSF2 P95H/wt), 104%; in the experiment with MOLM14 (SRSF2 genotype: SRSF2 wt/wt) it was 101%. Besides, the cell viability in the experiment on OCI-AML2 (SRSF2 genotype: P95H/wt) was found to be 111%; in the experiment on OCI-AML2 (SRSF2 genotype: wt/wt), 98%.
